Bioassay records as filed in PubChem BioAssay.
Vaccinia Venus: inhibitors of vaccinia virus (Venus reporter); Vaccinia virus Venus reporter expression, fluorescence; Potency, µM (top dose mostly 36.5 µM), for inactives: at the highest dose activity change, negative = inhibition, most hits filed as inhibitors; 330,000 tested, 0.46% active; calls by dose curve; tested in A549 cells; note: potency is the fitted concentration of half-maximal effect; nearly all actives have a fitted effect of over 30% in size
Vaccinia mCherry: vaccinia inhibition (mCherry reporter). AID 720579. 310,000 tested, 0.63% active. Potency, µM (doses to about 36.5 µM), for inactives: at the highest dose activity change, negative = inhibition, most hits filed as inhibitors. Vaccinia virus mCherry reporter infection, fluorescence; calls by dose curve; tested in A549 cells; note: potency is the fitted concentration of half-maximal effect; nearly all actives have a fitted effect of over 35% in size
HCMV inh: inhibitors of human cytomegalovirus | HFF cells, HCMV-luciferase reporter, 72 h; stronger effect = lower value | activity change, negative = inhibition, % at 57.5 µM | 410,000 tested, 4.5% active; in the data active = activity change below about -60%; inconclusive = no clear call, values can overlap the other calls; inactive = above about -39%
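Two-dose cell screen: HFF monolayers treated with compounds and infected with luciferase-expressing HCMV at 1 PFU/cell, 72 h at 37C, then lysed for luciferase measurement.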
FMDV inh: foot and mouth disease virus antiviral activity. AID 1159524. 410,000 tested, 1.2% active. FMDV antiviral cell-based qHTS. Potency, µM (highest dose often 57.9 µM), for the others: at the highest dose activity change, negative = inhibition, most hits filed as inhibitors; calls by dose curve; tested in HEK293T cells; note: read-out not given here; potency is the fitted concentration of half-maximal effect; nearly all actives have a fitted effect of over 45% in size
Giardia FBPA inh: inhibitors of Giardia lamblia fructose-1,6-bisphosphate aldolase; A8B2U2; purified Giardia FBPA; Potency, µM (titrated, usually from 59.6 µM), for the others: top-dose activity, negative = inhibition, hits mostly inhibitors; 290,000 tested, 0.71% active; note: potency is the fitted concentration of half-maximal effect; nearly all actives have a fitted effect of over 55% in size
Target sequence (A8B2U2 whole entry, looked up): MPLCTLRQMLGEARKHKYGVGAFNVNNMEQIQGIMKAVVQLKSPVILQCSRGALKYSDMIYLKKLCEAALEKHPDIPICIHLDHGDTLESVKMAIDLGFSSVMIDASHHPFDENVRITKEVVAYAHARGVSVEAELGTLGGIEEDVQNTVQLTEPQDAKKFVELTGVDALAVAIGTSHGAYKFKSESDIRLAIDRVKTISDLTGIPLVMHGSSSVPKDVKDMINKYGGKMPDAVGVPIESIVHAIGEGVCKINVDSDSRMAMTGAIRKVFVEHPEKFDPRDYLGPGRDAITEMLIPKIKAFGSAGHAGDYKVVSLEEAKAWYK
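Giardia FBPA (40 nM reagent) was preincubated 10 min at RT with compound (up to 57.5 uM final), then substrate plus GAPDH/TPI/NAD/arsenate coupling system with diaphorase/resazurin was added; resorufin fluorescence (525/598 nm) was read after 20 min.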
HCV inhibitor: blocks hepatitis C virus; Huh7.5.1 HCVcc-Cre infection, luciferase reporter, 44 h; Potency, µM (highest dose often 41.8 µM), for inactives: at the highest dose activity change, negative = inhibition, hits mostly inhibitors; 340,000 tested, 3.4% active; AID 651820; note: potency is the fitted concentration of half-maximal effect
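After 44 h co-culture of compound, cells and HCVcc-Cre (~0.5 moi), substrate is added for 15 min at room temperature and luciferase measured over 15 sec. Cells were seeded at 1,000/well and pre-cultured 4 h.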
Active calls of the source: *; i = inactive; ? = inconclusive; nt = not tested or not shown; + = active, no number; ! = not active in a repeat; [ ] = another dose, or the depositor's remark. Compounds with a hit are over-represented: about 7.5% of the library has one in this group of screens. Unless noted, calls come from the whole dose curve; as a rule, active = well fitted curve in the direction sought with a large enough effect; inconclusive = small, poorly fitted or top-dose-only effect, or another doubt; inactive = no such curve, though single readings can be large; an effect the other way counts as inactive or inconclusive. % is set by controls: 0 for no effect and ±100 for the full control effect.

SMILES	Vaccinia Venus	Vaccinia mCherry	HCMV inh	FMDV inh	Giardia FBPA inh	HCV inhibitor
CCOC(=O)C1CCN(C(=O)COC(=O)c2oc3ccccc3c2C)CC1	-6%	-11%	-14	-17%	nt	-6%
CCOC(=O)c1sc2ccc(S(=O)(=O)N3CCCCC3)cc2c1N	nt	nt	?	?	-1%	?
Fc1cccc(-c2oncc2-c2nnnn2-c2ccc(Cl)cc2)c1	nt	nt	-67*	-14%	3%	6%
O=c1cc(CSc2ccccc2)nc(-c2ccccc2)[nH]1	-7%	-12%	-105*	-10%	3%	-3%
c1ccc(CN2CCCC3CC2c2ccccc23)cc1 (stereo not given)	nt	nt	28	nt	nt	nt
CCCNC(=O)c1nnsc1S(=O)(=O)c1ccc(Cl)cc1	13µM*	?	-99*	32µM*	-1%	6.3µM*
CCn1cc(Cl)c(C(=O)N2N=C(c3ccc4ccccc4c3)CC2c2ccccc2O)n1 (stereo not given)	?	-29%	2	-25%	-4%	?
CC(C)CN1Cc2ccccc2Oc2cc(Br)ccc2S1(=O)=O	-22%	?	?	0%	nt	?
CCN(CC)C(=O)c1ccc(NC(=O)CCn2nc(-c3ccc(C)cc3)c3ccccc3c2=O)cc1	-25%	i	-65*	?	nt	nt
Cc1ccccc1NC(=S)NCc1ccc2c(c1)cc(C)n2C	-5%	26%	-4	14%	7%	-17%[8.37 µM]
c1ccc(CCc2nc(-c3ccccc3)no2)cc1	4%	-7%	13	58%	nt	10%
COc1ccc(C=C(c2nc3ccccc3s2)c2nc3ccccc3s2)cc1O	-21%	i	-83*	-7%	-15%	?
Cc1ccc(Nc2cc(C)nc(NCc3ccccc3)n2)cc1	?	?	-83*	-28%	-13%	10µM*
Cc1nc(-c2c(C(F)(F)F)noc2-c2ccc(O)cc2O)cs1	nt	nt	-90*	?	3%	?
Cn1cc([N+](=O)[O-])c(C(=O)Nc2ccn(Cc3c(F)c(F)cc(F)c3F)n2)n1	nt	nt	-92*	-19%	5%	?
CCC(Sc1nc2nccnc2c(=O)n1Cc1ccc(C)cc1)C(=O)NC1CCCCC1 (stereo not given)	-2%	-7%	-36	3%	nt	nt
C=CCOc1ccc(C(c2c(O)nc(SC)[nH]c2=O)c2c(O)nc(SC)[nH]c2=O)cc1	-8%	i	-1	-17%	nt	14%
COc1ccc(O)c(/C=N/Nc2nc(Nc3ccccc3)nc(-n3nc(C)cc3C)n2)c1	10µM*	nt	-77*	-19%	-2%	?
CN(C)CCC(=O)N1c2ccccc2Sc2ccc(Cl)cc21	-7%	?	?	-9%	-3%	6.3µM*
Cc1cccc(OCC(=O)N2CCN(Cc3ccc([N+](=O)[O-])cc3)CC2)c1	5%	-10%	-32	?	-7%	?
CC(C)n1nc(C(=O)Nc2nnc(SCc3c(Cl)cccc3Cl)s2)c2ccccc2c1=O	-15%	-7%	-7	-12%	12%	?
COc1ccc(S(=O)(=O)Nc2ccc3c(c2)CCCN3S(=O)(=O)c2ccc(C)cc2)cc1F	-22%	-11%	-64*	-12%	nt	nt
CCn1cc(SCC(=O)NCc2ccc3c(c2)OCO3)c2ccccc21	-15%	-15%	26	5%	2%	10µM*
Cc1cccc(NS(=O)(=O)c2ccc(-c3cnc(C4CC4)o3)cc2)c1C	nt	nt	?	-30%	nt	?
CC1CCCN(C(=O)COC(=O)Cn2cnc3ccccc32)C1 (stereo not given)	-11%	i	-22	9%	nt	6%
SMILES	Vaccinia Venus	Vaccinia mCherry	HCMV inh	FMDV inh	Giardia FBPA inh	HCV inhibitor
CC(=O)c1ccc(N2CCN(Cc3cc(=O)n4c(-c5ccccc5)csc4n3)CC2)cc1	-6%	-13%	10	-25%	nt	13µM*
O=C(Nc1nc(-c2cccnc2)cs1)c1ccc(S(=O)(=O)N2CCOCC2)cc1	-15%	i	-7	?	5%	-5%
COc1ccccc1-c1nnc(C2CCN(C(=O)c3ccc(C)cc3)CC2)o1	11%	-9%	1	2%	nt	nt
O=C(c1ccco1)N1CCN(Cc2nc3ccccc3[nH]2)CC1	nt	nt	-5	0%	nt	18%
Cc1oc2ccc(O)cc2c1C(=O)c1ccc([N+](=O)[O-])cc1	?	?	-16	35µM*	-23%	-7%
COc1cccc(NC(=O)C2CCN(S(=O)(=O)c3ccc(N4CCCC4=O)cc3)CC2)c1	?	i	0	?	nt	nt
Cn1c(=O)c2cc(C(=O)NC3CCCCCC3)sc2c2ccccc21	?	?	-81*	-18%	nt	nt
Cc1ccc(C)c(Nc2ncnc(N)c2[N+](=O)[O-])c1	-14%	-14%	-27	-17%	1%	6%
CCN(CC)CCC(=O)N1c2ccccc2Sc2ccc(C(F)(F)F)cc21	nt	nt	-85*	nt	nt	nt
O=[N+]([O-])c1ccc(N2N=C(c3ccccc3)CC2c2ccccc2O)cc1 (stereo not given)	nt	nt	-63*	nt	3%	nt
NS(=O)(=O)c1ccc(CNC(=S)Nc2ccc(F)c(Cl)c2)cc1	-2%	-10%	-4	-22%	-15%	0%
Cc1cc(Cl)ccc1NC(=S)NCC(C)C	-12%	i	-73*	23%	-1%	-5%
O=C(C[C@H]1CC[C@@H]2[C@H](COC[C@@H](O)CN2Cc2cccc(F)c2)O1)NCC1CCCCC1	-19%	?	-9	?	nt	nt
CCn1c(SCC(=O)Nc2ccccc2N2CCCCC2)nc2c1c(=O)n(C)c(=O)n2C	-14%	-4%	-69*	?	-2%	?
CCCNc1nc2c(c(=O)n(C)c(=O)n2C)n1Cc1ccc(F)cc1	-25%	?	-37	?	1%	11µM*
C=CCN(c1ccccc1)S(=O)(=O)c1cccc(C(=O)Nc2cccc(C)n2)c1	-29%	-25%	-25	?	nt	14µM*
CCN(CC)CCNC(=O)c1cc(-c2ccc(Br)s2)nc2ccccc12	-7%[7.34 µM]	-14%[7.34 µM]	-94*!	-7%	-1%	13µM*
Cn1nnnc1SCC(=O)N(C1CCCCC1)C1CCS(=O)(=O)C1 (stereo not given)	3%	2%	-25	0%	9%	-7%
CN(C)c1c(Cl)cc(/C=C/c2ccnc3ccccc23)cc1Br	-16%	-21%	nt	nt	nt	nt
Cc1cc(CNC(=O)CCN2Cc3cc(Cl)ccc3OC(C)C2)nn1C (stereo not given)	-2%	-5%	nt	19%	nt	nt
